Settings in all cases: mRNA level, 48 h; actives raise or lower the signal
Read-out in one assay: MYC, MYC (gene 4609)
Put plainly: LTEA_HepaRG_MYC: Life Technologies and Expression Analysis (LTEA) Assay for MYC using HepaRG (AID 2283518). The method, boiled down: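 Differentiated HepaRG cells exposed 48 h in serum-free induction medium to 8 concentrations (top 100 uM, half-log steps; 0.5% DMSO), duplicate. MYC mRNA measured by Fluidigm qRT-PCR, normalized to ACTB, GAPDH, POLR2A; bidirectional fit versus DMSO.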

Read-out in assay [1]: matrix metalloproteinase-3 (MMP3), MMP3 (gene 4314)
Put plainly: LTEA_HepaRG_MMP3: Life Technologies and Expression Analysis (LTEA) Assay for matrix metalloproteinase-3 (MMP3) using HepaRG (AID 2283519). The method, boiled down:
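HepaRG, human; 48 h dosing, 8 conc. (max 100 uM, half-log), duplicate, 0.5% DMSO. Readout: MMP3 transcript by Fluidigm TaqMan qRT-PCR, ACTB/GAPDH/POLR2A-normalised. Gain or loss fitted vs DMSO.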

Read-out in assay [2]: Paternally Expressed 10 (PEG10), PEG10 (gene 23089)
As to the kind of experiment: LTEA_HepaRG_PEG10: Life Technologies and Expression Analysis (LTEA) Assay for Paternally Expressed 10 (PEG10) using HepaRG (AID 2283520). The method, boiled down: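 HepaRG, 48 h post-plating → serum-free induction medium → 48 h chemical exposure (duplicate, 8-pt, max 100 uM, half-log, 0.5% DMSO) → lysis in RLT → TaqMan qRT-PCR for PEG10, ACTB/GAPDH/POLR2A normalisation.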

Read-out in assay [3]: Nuclear factor NF-kappa-B p105 subunit (Homo sapiens) (UniProt P19838)
As to the kind of experiment: LTEA_HepaRG_NFKB1: Life Technologies and Expression Analysis (LTEA) Assay for Nuclear Factor Kappa B Subunit 1 (NFKB1) using HepaRG (AID 2283521). The procedure, abridged: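 NFKB1 transcript was measured by TaqMan qRT-PCR on Fluidigm arrays, normalised to three housekeeping genes and fitted in both directions against 0.5% DMSO. HepaRG cells were dosed in duplicate for 48 h in serum-free induction medium, eight half-log steps from 100 uM.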

Read-out in assay [4]: Protein phosphatase 2A (PPP2R4), PTPA (gene 5524)
Put plainly: LTEA_HepaRG_PPP2R4: Life Technologies and Expression Analysis (LTEA) Assay for Protein phosphatase 2A (PPP2R4) using HepaRG (AID 2283522). The procedure, abridged:
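Readout is PPP2R4 transcript level by microfluidic qRT-PCR after 48 h chemical treatment of human HepaRG liver cells. Concentrations spanned 100 uM downward in half-log steps; gain or loss of signal was fitted relative to DMSO.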

Read-out in assay [5]: Phosphatase and tensin (PTEN), PTEN (gene 5728)
As to the kind of experiment: LTEA_HepaRG_PTEN: Life Technologies and Expression Analysis (LTEA) Assay for Phosphatase and tensin (PTEN) using HepaRG (AID 2283523). The procedure, abridged: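 Read-out is PTEN transcript level by multiplexed TaqMan qRT-PCR after 48 h chemical treatment of human HepaRG cultures in serum-free induction medium. Concentrations spanned 100 uM downward in half-log steps, 0.5% DMSO throughout; activity fitted in both directions against vehicle.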

Read-out in assay [6]: solute carrier (SLC22A1), SLC22A1 (gene 6580)
As to the kind of experiment: LTEA_HepaRG_SLC22A1: Life Technologies and Expression Analysis (LTEA) Assay for solute carrier (SLC22A1) using HepaRG (AID 2283524). The procedure, abridged: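 HepaRG (human liver line), 48 h dosing in serum-free induction medium; 8 conc., half-log down from 100 uM, 0.5% DMSO vehicle, duplicates. Endpoint: SLC22A1 mRNA, qRT-PCR, housekeeping-normalized; gain/loss fit vs DMSO.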

Read-out in assay [7]: Pyruvate Dehydrogenase Kinase 4 (PDK4), PDK4 (gene 5166)
Put plainly: LTEA_HepaRG_PDK4: Life Technologies and Expression Analysis (LTEA) Assay for Pyruvate Dehydrogenase Kinase 4 (PDK4) using HepaRG (AID 2283525). The procedure, abridged:
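In this multiplexed human HepaRG expression assay, cells are treated 48 h with test chemicals across an eight-point range starting at 100 uM. PDK4 mRNA changes, normalized to ACTB/GAPDH/POLR2A, are fitted in both directions relative to vehicle.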

Read-out in assay [8]: NAD(P)H dehydrogenase [quinone] 1 (NQO1), NQO1 (gene 1728)
As to the kind of experiment: LTEA_HepaRG_NQO1: Life Technologies and Expression Analysis (LTEA) Assay for NAD(P)H dehydrogenase [quinone] 1 (NQO1) using HepaRG (AID 2283526). The method, boiled down: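 HepaRG, 48 h post-plating → serum-free induction medium → test chemical 48 h (duplicate, 100 uM top, half-log x8, 0.5% DMSO) → RNA isolation → qRT-PCR, ACTB/GAPDH/POLR2A normalization; bidirectional curve fit vs DMSO baseline.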

Read-out in assay [9]: Nuclear factor erythroid 2-related factor 2 (Homo sapiens) (UniProt Q16236)
As to the kind of experiment: LTEA_HepaRG_NFE2L2: Life Technologies and Expression Analysis (LTEA) Assay for Nuclear factor erythroid 2-related factor 2 (NFE2L2) Transcription Factor using HepaRG (AID 2283527). The procedure, abridged: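 Transcript level of NFE2L2 is the read-out, measured by microfluidic TaqMan qRT-PCR and normalized to three housekeeping genes. Human HepaRG cultures received test chemical for 48 h at up to 100 uM in half-log steps. Gain or loss of signal is fitted relative to 0.5% DMSO.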

Read-out in assay [10]: succinate dehydrogenase complex iron sulfur subunit B (SDHB), SDHB (gene 6390)
As to the kind of experiment: LTEA_HepaRG_SDHB: Life Technologies and Expression Analysis (LTEA) Assay for succinate dehydrogenase complex iron sulfur subunit B (SDHB) using HepaRG (AID 2283528). The procedure, abridged: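 SDHB transcript level read by TaqMan qRT-PCR, housekeeping-normalised (ACTB, GAPDH, POLR2A), after 48 h chemical treatment of plated HepaRG cells; eight concentrations top 100 uM, half-log steps, 0.5% DMSO, duplicates; fitted both directions against DMSO.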

Read-out in assay [11]: sulfotransferase 2A1 (SULT2A1), SULT2A1 (gene 6822)
As to the kind of experiment: LTEA_HepaRG_SULT2A1: Life Technologies and Expression Analysis (LTEA) Assay for sulfotransferase 2A1 (SULT2A1) using HepaRG (AID 2283531). The procedure, abridged: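 HepaRG human liver cells, 48 h exposure in serum-free induction medium to 8 half-log concentrations topping at 100 µM (0.5% DMSO), duplicate wells. SULT2A1 mRNA measured by TaqMan qRT-PCR, normalized to ACTB/GAPDH/POLR2A; bidirectional fit against DMSO.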

Read-out in assay [12]: Transforming Growth Factor (TGFA), TGFA (gene 7039)
Put plainly: LTEA_HepaRG_TGFA: Life Technologies and Expression Analysis (LTEA) Assay for Transforming Growth Factor (TGFA) using HepaRG (AID 2283532). The method, boiled down:
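HepaRG (human liver line), 48 h exposure, 8 conc. half-log down from 100 uM, 0.5% DMSO vehicle, duplicates; serum-free induction medium. TGFA mRNA by TaqMan qRT-PCR, ACTB/GAPDH/POLR2A normalization; gain/loss fit vs DMSO.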

Read-out in assay [13]: Transforming Growth Factor (TGFB1), TGFB1 (gene 7040)
Put plainly: LTEA_HepaRG_TGFB1: Life Technologies and Expression Analysis (LTEA) Assay for Transforming Growth Factor (TGFB1) Transporter using HepaRG (AID 2283533). The procedure, abridged:
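Differentiated HepaRG cells exposed 48 hr in serum-free induction medium to eight half-log concentrations up to 100 uM (0.5% DMSO), duplicate; TGFB1 mRNA by TaqMan qRT-PCR normalised to ACTB, GAPDH, POLR2A; bidirectional fit against DMSO.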

Read-out in another assay: TIMP1, TIMP1 (gene 7076)
As to the kind of experiment: LTEA_HepaRG_TIMP1: Life Technologies and Expression Analysis (LTEA) Assay for TIMP1 using HepaRG (AID 2283534).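 Also: TaqMan qRT-PCR signal normalized to ACTB GAPDH and POLR2A housekeeping genes.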 The procedure, abridged:
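Differentiated HepaRG cells exposed 48 h in serum-free induction medium, duplicates, eight half-log concentrations from 100 uM in 0.5% DMSO. TIMP1 mRNA by qRT-PCR normalized to ACTB, GAPDH, POLR2A; bidirectional fitting against DMSO.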

Read-out in assay [14]: Tumor necrosis factor receptor 1 (TNFRSF1A), TNFRSF1A (gene 7132)
Put plainly: LTEA_HepaRG_TNFRSF1A: Life Technologies and Expression Analysis (LTEA) Assay for Tumor necrosis factor receptor 1 (TNFRSF1A) using HepaRG (AID 2283535). The procedure, abridged:
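Differentiated HepaRG cells in serum-free induction medium, exposed 48 h in duplicate to 8 half-log concentrations up to 100 uM in 0.5% DMSO. TNFRSF1A mRNA by Fluidigm TaqMan qRT-PCR, normalized to ACTB, GAPDH, POLR2A; bidirectional fit.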

Read-out in assay [15]: Thyroid Hormone Responsive (THRSP), THRSP (gene 7069)
Put plainly: LTEA_HepaRG_THRSP: Life Technologies and Expression Analysis (LTEA) Assay for Thyroid Hormone Responsive (THRSP) using HepaRG (AID 2283536). The method, boiled down: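 mRNA induction or loss relative to 0.5% DMSO vehicle was fitted bidirectionally across an eight-point curve whose highest exposure was 100 uM. Human HepaRG liver cells received chemicals in duplicate over 48 h before RNA extraction.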

Read-out in assay [16]: UDP glucuronosyltransferase (UGT1A1), UGT1A1 (gene 54658)
As to the kind of experiment: LTEA_HepaRG_UGT1A1: Life Technologies and Expression Analysis (LTEA) Assay for UDP glucuronosyltransferase (UGT1A1) using HepaRG (AID 2283538). The method, boiled down: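 Readout is UGT1A1 transcript level by qRT-PCR, normalized to three housekeeping genes, after 48 h chemical treatment of HepaRG cells. Concentrations ran from 100 uM down in half-log steps with 0.5% DMSO, and gain or loss relative to DMSO was fitted.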

Read-out in assay [17]: UDP glucuronosyltransferase (UGT1A6), UGT1A6 (gene 54578)
Put plainly: LTEA_HepaRG_UGT1A6: Life Technologies and Expression Analysis (LTEA) Assay for UDP glucuronosyltransferase (UGT1A6) using HepaRG (AID 2283539). The procedure, abridged:
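Differentiated HepaRG cells, ~100,000/well, were exposed for 48 h in serum-free induction medium with 0.5% DMSO to 8-point half-log series topping at 100 uM, in duplicate. mRNA measured by Fluidigm TaqMan qRT-PCR, normalized to ACTB, GAPDH and POLR2A.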

Active and inactive are the calls of the source. The calls were made as follows: active = hit-call score of the fitted dose curve at least 0.9, where 1 is the maximum; inactive = score below 0.9.

Nuclear factor erythroid 2-related factor 2 (Homo sapiens), sequence (Q16236 whole entry, looked up): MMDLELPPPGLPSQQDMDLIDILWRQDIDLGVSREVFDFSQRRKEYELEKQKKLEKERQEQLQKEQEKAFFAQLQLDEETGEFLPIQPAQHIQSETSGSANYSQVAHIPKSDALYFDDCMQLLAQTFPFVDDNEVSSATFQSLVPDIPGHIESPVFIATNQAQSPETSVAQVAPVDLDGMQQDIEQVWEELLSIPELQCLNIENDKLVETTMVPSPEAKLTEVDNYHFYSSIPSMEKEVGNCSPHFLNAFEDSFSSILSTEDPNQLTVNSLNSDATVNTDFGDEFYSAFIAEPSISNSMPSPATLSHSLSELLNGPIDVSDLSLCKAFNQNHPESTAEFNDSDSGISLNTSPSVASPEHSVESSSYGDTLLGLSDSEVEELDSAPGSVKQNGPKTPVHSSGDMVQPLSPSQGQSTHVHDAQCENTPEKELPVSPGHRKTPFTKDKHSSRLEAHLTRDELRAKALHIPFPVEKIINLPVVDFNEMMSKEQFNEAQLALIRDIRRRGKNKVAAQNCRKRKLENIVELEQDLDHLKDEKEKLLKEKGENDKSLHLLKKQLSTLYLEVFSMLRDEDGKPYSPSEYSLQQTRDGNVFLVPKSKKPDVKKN
Nuclear factor NF-kappa-B p105 subunit (Homo sapiens), sequence (P19838 whole entry, looked up): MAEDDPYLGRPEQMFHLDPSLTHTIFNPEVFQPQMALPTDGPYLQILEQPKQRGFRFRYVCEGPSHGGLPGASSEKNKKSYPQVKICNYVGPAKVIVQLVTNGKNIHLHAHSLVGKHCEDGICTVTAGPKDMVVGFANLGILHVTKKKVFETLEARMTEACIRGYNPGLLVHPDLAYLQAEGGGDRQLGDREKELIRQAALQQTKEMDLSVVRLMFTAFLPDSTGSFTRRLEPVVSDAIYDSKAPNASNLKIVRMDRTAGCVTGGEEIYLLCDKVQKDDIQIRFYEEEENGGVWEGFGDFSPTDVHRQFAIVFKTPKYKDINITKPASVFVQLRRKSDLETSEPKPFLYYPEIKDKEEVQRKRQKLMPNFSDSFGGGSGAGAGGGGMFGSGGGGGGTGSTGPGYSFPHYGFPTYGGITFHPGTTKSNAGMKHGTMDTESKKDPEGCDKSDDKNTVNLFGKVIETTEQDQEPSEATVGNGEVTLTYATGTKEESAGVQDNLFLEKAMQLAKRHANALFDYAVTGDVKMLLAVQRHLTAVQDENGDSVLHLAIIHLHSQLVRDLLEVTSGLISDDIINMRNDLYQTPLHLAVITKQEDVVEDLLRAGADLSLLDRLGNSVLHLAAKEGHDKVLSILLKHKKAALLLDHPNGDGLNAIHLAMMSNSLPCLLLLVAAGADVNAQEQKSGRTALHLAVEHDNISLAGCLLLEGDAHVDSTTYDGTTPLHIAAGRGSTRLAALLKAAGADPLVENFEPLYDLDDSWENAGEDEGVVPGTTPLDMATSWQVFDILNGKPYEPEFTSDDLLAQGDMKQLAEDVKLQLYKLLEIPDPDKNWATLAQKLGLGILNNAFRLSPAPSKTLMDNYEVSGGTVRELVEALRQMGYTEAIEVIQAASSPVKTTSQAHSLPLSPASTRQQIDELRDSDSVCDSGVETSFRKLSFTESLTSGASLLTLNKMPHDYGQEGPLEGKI

Consider `CCCCCCCCCCCCc1cccc(S(=O)(=O)O)c1`, for which the outcome with MYC, MYC (gene 4609) was “inactive”; in assay [1], “inactive”; in [2], “inactive”; in assay [3], “inactive”; in assay [4] it was “inactive”; in assay [5], “inactive”. Moreover, the outcome is “inactive” in [6]; “inactive” in [7]; “inactive” in assay [8]; “inactive” in [10]; “inactive” in [11]; “inactive” with TIMP1, TIMP1 (gene 7076). For the same compound, the result in assay [14] and in assay [17] was inactive. Besides, the concentration at half-maximal activity (AC50) (commonly the concentration at which the activity in the assay is half-maximal) in [9] is 45 µM (active); in [12], 45 µM (active); in assay [13], 45 µM (active); in assay [15], 66.9 µM (active); in assay [16] it was 22.9 µM (active).
In the case of `CC(C)O.CC(C)O.OCCN(CCO)CCO.OCCN(CCO)CCO.[Ti]`, the outcome is “inactive” with MYC, MYC (gene 4609); “inactive” in assay [1]; “inactive” in assay [2]; “inactive” in assay [3]; “inactive” in [4]; “inactive” in [5]. The call in assay [6], in [7], in assay [8], in [9], in assay [10] and in assay [11] was inactive. For the same compound, the outcome in assay [12] is “inactive”; in assay [13], “inactive”; with TIMP1, TIMP1 (gene 7076) it was “inactive”; in assay [14] it was “inactive”; in assay [15] it was “inactive”; in assay [16], “inactive”. In assay [17], the result was inactive.
For the compound `COc1ccccc1N`, the outcome is “inactive” with MYC, MYC (gene 4609); “inactive” in assay [1]; “inactive” in assay [2]; “inactive” in [4]; “inactive” in [5]; “inactive” in assay [6]. Moreover, the compound was called inactive in [7], in assay [8], in assay [9], in assay [10], in assay [11] and in assay [12]. Further, the outcome in [13] was “inactive”; with TIMP1, TIMP1 (gene 7076) it was “inactive”; in assay [14], “inactive”; in assay [15], “inactive”; in [16], “inactive”; in [17], “inactive”.

(Values after PubChem BioAssay (EPA / NIEHS).)
